Screens (PubChem)
VCAM1 pot – potentiators of TNFa-induced VCAM1 expression, primary screen, imaging, HUVEC, TNFa stimulus, immunofluorescence. HUVEC TNFa-stimulated VCAM-1 immunofluorescence, high-content imaging; scaled per plate to unstimulated/TNFa-only wells. activation, % at 2 µM. actives 0.19% (n = 93,000);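 active = activation above the screen mean plus 3 SD, with well images confirming the hit on visual review, cut at about 28% in these data, passing the limit was not always enough; inconclusive = activation above that limit but images do not confirm it; inactive = activation not above that limit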;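 note: signal is the number of cytoplasmic VCAM-1 stained grains per positive cell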
VCAM1 pot confirm – potentiators of TNFa-induced VCAM1 expression, confirmation, imaging, HUVEC, triplicate retest; HUVEC TNFa-stimulated VCAM-1 immunofluorescence imaging; 230 tested, under 10 active; shares compounds with VCAM1 pot; activation, % at 2 µM;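 active = activation above 30% in triplicate retests at 2 µM, then confirmed by visual review of the well images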;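 note: scaled per plate between unstimulated and TNFa-stimulated DMSO control wells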
Numbers without * were called inactive; ? = inconclusive. Shown is part of a subset that was picked to be rich in hits.

SMILES | VCAM1 pot | others
N#Cc1c2c(c(=S)n(-c3ccccc3)c1N)CCCC2 | 83* | VCAM1 pot confirm=-8
CC1CCN(c2ccccc2NC(=S)NC(=O)c2ccco2)CC1 | -6
CC(C)Oc1cc(NC(=O)CSCC(=O)Nc2cccc(C(F)(F)F)c2)c(Cl)cc1Cl | -4
O=C(Nc1ccccc1)N(CCN1CCOCC1)Cc1ccccc1F | 10
COC(=O)CSc1nnc(C)n1-c1cccc(C#N)c1 | -6
C/C(=N\NC(=O)Cc1cccn1C)c1ccc2ccccc2c1 | ? | VCAM1 pot confirm=-4
O=C(O)C1C2CCC(O2)C1C(=O)NCc1ccncc1 (configuration not stated) | 1
CN(C)CCCN1C(=O)CSC1c1ccccc1 (configuration not stated) | -7
C=CCn1c(COc2ccc3c(c2)CCCC3)nnc1SCC(=O)Nc1cccc(SC)c1 | 3
Cc1cc(C)cc(NC(=O)CN2CCc3ccccc3C2)c1 | -1
Cc1cccc(-c2noc(CCc3ccccc3)n2)c1 | 3
CCOc1ccc(-c2nc(C#N)c(NCC(C)C)o2)cc1 | 2
O=C(COC(=O)c1cccnc1Nc1cccc(C(F)(F)F)c1)NCc1ccc2c(c1)OCO2 | 28* | VCAM1 pot confirm=-16
Cc1occc1C(=O)NNC(=O)NC12CC3CC(CC(C3)C1)C2 | 2
CCC(C)COC(=O)C(C#N)c1nc2ccccc2nc1N1CCCCC1 (configuration not stated) | 36* | VCAM1 pot confirm=-17
O=C(COC(=O)c1cccnc1Cl)c1cccc(Cl)c1 | -3
CC(C)(C)C(=O)COC(=O)CNC(=O)c1ccc(Oc2ccccc2)cc1 | -1
Cc1nc(Nc2ccccc2)[nH]c(=O)c1CCC(C)C | ? | VCAM1 pot confirm=3
CCOC(=O)CC(=O)CSc1nc2c(C)c(C)ccc2cc1C | 51* | VCAM1 pot confirm=-10
O=C(CN1C(=O)c2ccccc2C1=O)NCC1COc2ccccc2O1 (configuration not stated) | -17
O=C(CSc1nc2ccccc2[nH]1)Nc1ccccc1N1CCOCC1 | 48* | VCAM1 pot confirm=-6
COC(=O)c1ccc(Oc2nc(NC(C)C)nc(N(C)C)n2)cc1 | 27
Cc1cccc(NC(=O)c2cccc(N3C(=O)C4C5CCC(C5)C4C3=O)c2)c1C (configuration not stated) | -2
O=C(Oc1csc(=S)n1C(=O)c1ccccc1)c1ccccc1 | -98
CC1(C(=O)O)Cc2ccccc2C(=O)O1 (configuration not stated) | -6
SMILES | VCAM1 pot | others
c1cc2c(cc1Oc1nc(N3CCOCC3)nc(N3CCOCC3)n1)OCO2 | -6
CCOc1cc(NC(=O)c2ccco2)c(OCC)cc1NC(=O)CCC(=O)NCc1cccnc1 | -100
Cc1ccc(C(=O)Nc2nncs2)cc1S(=O)(=O)N1CCOCC1 | -22
COc1ccc2oc(=O)c(C(=O)n3ccc(C)n3)cc2c1 | 0
O=c1oc(-c2cccs2)nc2sc3c(c12)CCCCC3 | 37*
Cn1nc(C(=O)NCC2CCCO2)c2ccccc2c1=O (configuration not stated) | -95
CC(=O)Nc1cc(C(=O)N2CCN(C)CC2)ccc1Sc1ccc(C)cc1 | -8
Cc1cc(NC(=O)CSc2nc3ccccc3c(=O)n2C2CCCC2)no1 | -68
O=C1CC(N2CCOCC2)C(=O)N1c1ccc2c(c1)OCO2 (configuration not stated) | 11
Cc1ccc(NCc2nnc(SCC(=O)N(Cc3ccccc3)C(C)(C)C)o2)c(C)c1 | -5
O=C(O)c1ccc(NC(CSCc2cccc(F)c2)C(=O)O)c([N+](=O)[O-])c1 (configuration not stated) | 3
COc1cc(NC(=S)NC(=O)c2ccc(C)cc2C)ccc1NC(=O)c1cccs1 | -5
C=CCOn1c(=O)c(=O)n(OCc2ccccc2)c2ccccc21 | 96* | VCAM1 pot confirm=-15
CCOC(=O)Cc1nnc(NC(=O)CC)s1 | -1
CCOC(=O)/C(=C\c1ccccc1)C(=O)c1cc(C(C)=O)c(Nc2ccccc2)s1 | 68* | VCAM1 pot confirm=-13
O=C(O)c1cc2ccc3ccccc3c2oc1=O | -26
Cc1ccc(SCc2nc(-c3cccnc3)no2)cc1 | -51
Cc1cccc(C2CC(c3ccc(Br)cc3)Nc3nc(N)nn32)c1 (configuration not stated) | 2
O=C(Oc1cccc2c(OC(=O)N3CCCC3)cccc12)N1CCCC1 | 11
CCc1nnc(NC(=O)c2ccc3c(c2)C(=O)N(CC(C)C)C3=O)s1 | -14
CCNc1nc(NCc2ccccc2)nc(Oc2ccc(=O)[nH]n2)n1 | -4
CCOC(=O)CSc1nc2ccc(C)cc2cc1C#N | -9
Cc1ccc(C(C)C)c(OC(=O)/C=C/c2ccccc2)c1 | 6
O=C(Nc1ccc(Br)cc1)c1cccn1-c1ncc(C(F)(F)F)cc1Cl | 0
COc1ccccc1OCC(=O)Nc1ccc(C(N)=O)cc1 | 51* | VCAM1 pot confirm=-16
SMILES | VCAM1 pot | others
CC(C)(C)C(=O)N1CCN(c2c(Cl)cccc2[N+](=O)[O-])CC1 | 3
CCc1nc(C)cn1S(=O)(=O)c1cc(C)c(OC)c(C)c1C | -8
Cc1nc(NCc2ccccc2)[nH]c(=O)c1CCC(C)C | ? | VCAM1 pot confirm=-16
CCc1nnc(NC(=O)c2ccc(OC)cc2OC)s1 | 64* | VCAM1 pot confirm=-1
CCc1nnc(NC(=O)c2cc3c(s2)CCCCC3)s1 | 9
CC(=O)c1ccc(C(C)(C)c2ccc(C(C)=O)s2)s1 | 13
CC1(C)C(c2cccs2)=[N+]([O-])C2(CCCCC/C2=N\NC(N)=O)N1O (configuration not stated) | 15
O=C(NC1CC1)c1ccc(S(=O)(=O)NCC2CCCCC2)cc1 | -52
CC1CCCCC1NC(=O)c1ccc2c(c1)[nH]c(=O)n2C1CCCC1 (configuration not stated) | 0
O=C(Nc1ccc(-c2nc3cc(Cl)ccc3o2)cc1)C1CCCO1 (configuration not stated) | 34
O=C(CCn1nnc(-c2cccs2)n1)N1CCc2ccccc2C1 | 36* | VCAM1 pot confirm=2
O=C(CC(c1ccccc1)c1ccccc1)NCC1CCCO1 (configuration not stated) | -41
O=C1c2ccccc2C(=O)N1C/C=C/CN1C(=O)c2ccccc2C1=O | -4
O=C(Cn1nc(Cc2ccncc2)c2ccccc2c1=O)N1CCc2ccccc2C1 | -3
COCc1cc(Sc2c(Cl)cccc2Cl)nc(-c2ccccc2)n1 | 8
CCCc1[nH]nc2c1C(c1ccc(OC)c(CSC3=NCCS3)c1)C(C#N)=C(N)O2 (configuration not stated) | -5
CS(=O)(=O)N(CC(=O)NCc1ccncc1)Cc1ccc(Cl)cc1 | -15
CCCSc1ncnc2c1oc1ccccc12 | 2
COC(=O)c1cnn(C(=O)c2cc(OC)ccc2Br)c1N | 1
O=C(Cc1ccc(Cl)cc1)Nc1ccccc1CO | -35
O=S(=O)(C/C(=C/CO)S(=O)(=O)c1ccccc1)c1ccccc1 | -86
CCOc1ccc(N2C(=O)CSC2c2ccncc2)cc1 (configuration not stated) | -91
CCn1c2c(c3cc(OCC(C)C)ccc31)CCCC2=O | 47* | VCAM1 pot confirm=-11
Cc1nc(SCC#N)c2c(C)c(C)sc2n1 | -3
COc1ccc(Cl)cc1N(CC(=O)Nc1ccccc1SC)S(C)(=O)=O | -6
COCCn1c(SCC(=O)Nc2ccc(Cl)cn2)nc2ccccc21 | -7
COCCNC(=O)c1ccccc1NC(=O)c1ccccc1N(C)S(=O)(=O)c1ccccc1 | 32* | VCAM1 pot confirm=-5
COc1ccc(C(=O)NCC(=O)n2nc(C)cc2C)cc1OC | 22
CSCCC(NC(=O)c1ccco1)C(=O)O (configuration not stated) | -14
